# Source: PubChem (several laboratories)
# In the library only some 3% were active in any assay of this set; here they are far more common.
# Efa HMGR inh – E. faecalis class II HMG-CoA reductase inhibition | purified E. faecalis HMGR, NADPH absorbance 340 nm kinetic | inhibition, % at 10 µM | hit rate 0.41% among 190,000;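 active = inhibition above a set limit, the median over all tested compounds plus 3 SD, cut at about 9.5% in these data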;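 also: enzyme runs in reverse so mevalonate oxidation gives rising NADPH absorbance; 0% = complete reaction with DMSO and 100% = background rate lacking mevalonate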
# L929 necroptosis – L929 zVAD cell death inhibition; L929 zVAD necroptosis rescue, ATP luminescence, 24 h; with zVAD 60 µM; viability rescue, % at 10 µM; hit rate 0.38% among 220,000; AID 1377;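 active = activation, scaled between plate controls, above about 75%, limit read from the data; inactive = activation under that limit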;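 also: 0% = zVAD with DMSO and 100% = DMSO alone without zVAD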
# TNF death inh – inhibitors of TNF-alpha induced necroptosis in Jurkat FADD-/- cells; Jurkat FADD-/- TNF necroptosis rescue, ATP luminescence, 24 h; 0 = TNF only, 100 = no-TNF cells; activation (protection from cell death), % at 10 µM; hit rate 0.068% among 220,000; AID 463075;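 active = activation, meaning protection from cell death, of at least 50% relative to plate controls; inactive = activation below 50%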;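 also: necroptosis triggered by 40 ng/mL TNF-alpha added together with compound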
# ROMK primary – modulates human ROMK potassium channel activity; P48048; Tet-inducible ROMK, thallium flux fluorescence; actives lie on both sides; B-score at 10 µM; hit rate 2% among 130,000; AID 1918;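 active = signal ratio slope over the read window, or its plate-corrected B-score, at least 3 SD from the plate mean, either direction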;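 also: B-score of the F/F0 ratio slope over 7 to 12 s after thallium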
# 14-3-3 Bad PPI – disrupts binding of bovine 14-3-3 zeta to phospho-Bad peptide; P63103; TR-FRET 14-3-3zeta/Dy647-pBad peptide displacement, 1 h; inhibition, % at 21.7 µM; hit rate 0.71% among 220,000; AID 781;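 active = inhibition above about 70%, limit read from the data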;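 also: 0% = full 14-3-3 plus peptide FRET controls and 100% = background without 14-3-3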
# Target sequence (P63103 whole entry, looked up): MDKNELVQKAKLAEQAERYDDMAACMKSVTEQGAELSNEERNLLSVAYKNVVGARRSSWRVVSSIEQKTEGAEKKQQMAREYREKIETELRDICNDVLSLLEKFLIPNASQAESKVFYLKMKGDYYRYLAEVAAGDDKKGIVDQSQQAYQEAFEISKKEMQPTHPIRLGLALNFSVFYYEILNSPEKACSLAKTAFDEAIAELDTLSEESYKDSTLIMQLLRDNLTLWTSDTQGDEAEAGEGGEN
# Calpain2 inh – calpain II (pig) inhibition; purified calpain II, fluorogenic peptide substrate, 30 min; inhibition, % at 16 µM; hit rate 0.37% among 220,000; AID 1236;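 active = inhibition above about 50%, limit read from the data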
# An asterisk follows results filed as active; x = no result shown.
SMILES,Efa HMGR inh,L929 necroptosis,TNF death inh,ROMK primary,14-3-3 Bad PPI,Calpain2 inh
CCCn1cc(C(=O)O)cn1,14*,1,0,-0.84,-5,14
c1ccc(CCn2nnnc2CN2CCC(n3nnc4ccccc43)CC2)cc1,-4,1,1,x,-1,20
CCn1nc(-c2ccccc2)nc2c(=O)n(C)c(=O)nc1-2,-5,3,-16,x,15,50
Cc1nc2c(=O)n(C)c(=O)nc-2n(C)n1,10*,-1,-17,x,-10,26
c1cncc(C2Nc3cccc4cccc(c34)N2)c1,x,0,-13,x,-4,-30
Nc1nnc(CCN2CCCCC2)s1,-1,0,0,x,3,-25
NNC(=O)c1ccc(Cl)cc1,-3,1,1,-0.31,-5,8
Clc1ccc2c(c1)C(c1ccccc1Cl)=NCc1nnc(Br)n1-2,0,0,-3,0.43,-4,29
CCOc1ccccc1OCC(=O)Nc1ccc(Cl)cc1C(=O)c1ccccc1,2,x,1,-0.089,0,33
CCN1C(=O)N(CC)C(=O)C2(Cc3ccccc3N3CCN(c4ccccc4)CC32)C1=O (stereo not drawn),x,-1,-2,-0.45,0,3
Fc1ccc2c(c1)nnn2C1CCN(Cc2nnnn2CCc2ccccc2)CC1,-1,0,-13,-0.072,76*,-4
CN1C(=O)C(=Cc2ccc(OCCN(C)c3ccccn3)cc2)C(=O)N(C)C1=O,1,0,1,0.79,-5,-38
O=C(NC(C(Cl)Cl)N1CCOCC1)c1ccccc1 (stereo not drawn),-3,1,0,-0.00087,-10,-24
Cc1ccc(N2C(=O)NC(=O)/C(=C\c3ccoc3)C2=O)cc1,-1,0,-2,0.44,-2,-25
CN1C2CCC1C(COC(=O)c1ccccc1)C(O)C2 (stereo not drawn),x,0,1,x,91*,14
O=C1NC(=O)C2(Cc3ccccc3N3CCCC32)C(=O)N1 (stereo not drawn),0,2,1,-0.85,9,0
O=C(Cn1ccc2ccccc2c1=O)NCC(=O)N1CCC2(CC1)OCCO2,-12,1,1,-1,0,20
O=C(Nc1ccncc1)c1cccn(Cc2ccccc2)c1=O,-8,1,-6,0.79,-4,-19
CN(c1ccc(OCC(=O)N2CCN(C/C=C/c3ccccc3)CC2)cc1)S(=O)(=O)c1cccs1,x,0,-6,x,-4,-10
O=C(O)CCC(=O)NCCC1=c2ccccc2=N/C1=C\c1c(O)n(Cc2ccc(F)cc2)c(=S)[nH]c1=O,x,2,3,-0.071,75*,17
CCCCC/C=C\C/C=C\C/C=C\C/C=C\CCCC(=O)Nc1ccc(O)cc1,2,x,x,x,-1,63*
CCN(CC)c1ccc(CN2CC=C(c3ccc(F)cc3)CC2)cc1,-3,0,0,x,77*,-37
CN1CCN2c3ccc(N)cc3CC3(C(=O)NC(=O)NC3=O)C2C1 (stereo not drawn),x,0,-1,-1.1,96*,0
Cc1ccc(/C=C2/C(=O)NC(=O)N(CC3CCCO3)C2=O)s1 (stereo not drawn),3,-1,0,x,-3,22
Cc1ccccc1C1=NCC(=S)Nc2ccc(Cl)cc21,10*,-1,-4,1.1,-11,-6
SMILES,Efa HMGR inh,L929 necroptosis,TNF death inh,ROMK primary,14-3-3 Bad PPI,Calpain2 inh
CC(C)NC(=O)Cn1cc(C(=O)c2ccccc2F)c2ccccc21,4,0,0,x,-5,-11
c1cncc(C2CCCCN2Cc2ccc3c(c2)OCO3)c1 (stereo not drawn),-4,1,1,-0.8,71*,-38
O=C(Cc1ccccc1)N1CCN(CC2CC3C=CC2C3)CC1 (stereo not drawn),-1,0,0,x,60,-15
CC(C)(C)c1nc(NCc2ccc3c(c2)OCO3)c2nnn(Cc3ccccc3Cl)c2n1,-1,-1,-2,x,-1,-12
O=C(COC(=O)c1cccc(O)c1)Nc1ccc(Cl)cc1C(=O)c1ccccc1,-9,3,-1,x,7,53*
Clc1ccc(COC(Cn2ccnc2)c2ccc(Cl)cc2Cl)cc1 (stereo not drawn),6,0,-5,x,-7,39
O=C(c1ccccc1)c1cn(CC(=O)N2CCCc3ccccc32)c2ccccc12,-4,0,0,-0.53,-17,56*
CCCNc1nc(OC)nc(N2CC3CC(C2)c2cccc(=O)n2C3)n1 (stereo not drawn),9.9*,1,0,-0.97,-5,-13
CC(=O)N(C1=NCCCS1)c1ccccc1Cl,-5,-1,-1,-0.77,9,12
CCN(CC)c1ccc(N=Cc2c(O)n(-c3cc(OC)ccc3OC)c(=O)[nH]c2=O)cc1,-2,4,-1,0.46,-27,-46
O=c1c2ccccc2nc(-c2ccccc2)n1-c1cccnc1,-7,0,-1,x,15,3
O=C1NC(=S)N(c2ccc(F)cc2)C(=O)/C1=C\c1ccoc1,-2,2,0,0.35,76*,-109
CC(Cc1ccccc1)[n+]1cc(/N=C(\[O-])N(C)C)on1 (stereo not drawn),1,2,0,-0.22,85*,-12
CCN1CCN(Cc2cc(Br)cc(Br)c2O)CC1,-4,0,4,0.1,78*,7
CC(C)C[C@H](NC(=O)[C@@H]1CCCN1C(=O)[C@@H](N)Cc1ccc(O)cc1)C(=O)NCC(N)=O,18*,1,1,-0.36,4,17
CCCCOc1ccc(CN2CCN(CC)CC2)cc1,-6,0,0,x,86*,-9
CN1CCN(C(=O)COc2ccc(S(=O)(=O)NCc3ccccc3)cc2Cl)CC1,0,1,0,0.083,75*,-38
O=C(Cc1ccccc1)N1CCN(CC2CC=CCC2)CC1 (stereo not drawn),-2,0,0,-0.64,77*,1
Clc1ccc(CSC(Cn2ccnc2)c2ccc(Cl)cc2Cl)cc1 (stereo not drawn),11*,0,-4,x,-22,33
CN1C(=O)N(C)C(=O)C2(Cc3cc(N)ccc3N3CCN(c4ccccc4F)CC32)C1=O (stereo not drawn),-4,0,-4,x,82*,-271
CCN1C(=O)/C(=C\c2ccc([N+](=O)[O-])s2)C(=O)NC1=S,11*,-2,-6,0.17,94*,-11
Clc1cccc(CN2CCCCC2c2cccnc2)c1 (stereo not drawn),x,2,2,-0.56,x,x
COC(=O)c1c(C)[nH]c(C(=O)C(C)[N+]23CCN(CC2)CC3)c1C (stereo not drawn),-1,2,2,0.14,81*,6
CCn1c(O)c(C(c2ccccn2)c2c(O)n(CC)c(=S)[nH]c2=O)c(=O)[nH]c1=S,0,0,-2,x,73*,15
Nc1cncc(C(=O)O)c1,-5,0,2,0.0068,-5,5
